Reference: PubChem BioAssay (EPA / NIEHS)
Records with an inconclusive call do not appear. Active and inactive are the calls of the source. The calls were made as follows: active = hit-call score of the fitted dose curve at least 0.9, where 1 is the maximum; inconclusive = response in the unintended direction; inactive = score below 0.9.

Test: ATG_GAL4_TRANS: Attagene TRANS-FACTORIAL HepG2 Assay for GAL4 (Internal Marker) (AID 2282976)
Conditions: HepG2 Attagene TRANS GAL4 internal marker reporter
Protocol: ATG_TRANS is a cell-based, multiplexed-readout assay that uses HepG2, a human liver cell line, with measurements taken at 24 hours after chemical dosing in a 24-well plate.ATG_GAL4_TRANS is one of 30 assay component(s) measured or calculated from the ATG_TRANS assay. It is designed to make measurements of mRNA induction, a form of inducible reporter, as detected with fluorescence intensity signals by Reverse transcription polymerase chain reaction (RT-PCR) and Capillary electrophoresis technology.Data from the assay component ATG_GAL4_TRANS was analyzed into 1 assay endpoint. This assay endpoint, ATG_GAL4_TRANS, was analyzed in the positive analysis fitting direction relative to DMSO as the negative control and baseline of activity. Using a type of inducible reporter, measures of mRNA for gain-of-signal activity can be used to understand the background control at the transcription factor-level as they relate to the gene . Furthermore, this assay endpoint can be referred to as a secondary readout, because this assay has produced multiple assay endpoints where this one serves a background control function. To generalize the intended target to other relatable targets, this assay endpoint is annotated to the background measurement intended target family, where the subfamily is baseline control.
Human liver HepG2 cells are transiently transfected with multiple reporter transcription units (MRTUs) in 6-well plates using FuGene 6 reagent (Roche; 3 ml FuGene/1 mg DNA). The MRTU constructs are regulated by a cis-regulating element (promoter). […] A major difference between the CIS and TRANS system is that in CIS activities of endogenous TFs are measured, whereas the TRANS assay evaluates changes in activities of exogenous, chimeric NR-Gal4 proteins. […] At the end of 24 hour incubation, total RNA was isolated using TriZol reagent (Invitrogen). The isolated RNA is then reverse-transcribed using oligo(dT) primer and Mo-MLV reverse transcriptase (Invitrogen) with DNAse I (Ambion) treatment for 30 min. The one-tenth of the produced cDNA was amplified by PCR using Taq DNA polymerase (Invitrogen) and two reporter sequence-specific primers. The PCR products were fluorescently labeled by primer extension with 6-arboxyfluorescein (6-FAM) 5'-labeled reporter sequence-specific primer (2 min at 95 C, 20 s at 68 C and 10 min at 72 C) and these products were digested with 5U of HpaI (New England Biolabs) for 2h at 37 C. The fragments were purified using Qiaquick PCR columns (Qiagen), analyzed on an ABI 3130xL genetic analyzer (Applied Biosystems) with peak positions identified by using a set of X-rhodamine (ROX)-labeled MapMarker1000 molecular weight standards (BioVentures). The raw capillary electrophoresis data was processed using Attagraph software (Attagene).

SMILES | outcome | AC50
O=C(O)/C=C\C(=O)O | inactive | 
CC(C)n1c(/C=C/[C@@H](O)C[C@@H](O)CC(=O)O)c(-c2ccc(F)cc2)c2ccccc21 | inactive | 
c1cc(N(CC2CO2)CC2CO2)ccc1Cc1ccc(N(CC2CO2)CC2CO2)cc1 (stereo not given) | inactive | 
CC(=O)CCc1ccccc1 | inactive | 
Cc1cc(O)cc(C)c1Cl | inactive | 
CCCCCCCC#N | inactive | 
CCCCNC(N)=O | inactive | 
CC(C)CC(=O)CC(C)C | inactive | 
CCC(C)C1N=C(C)C(C)S1 (stereo not given) | inactive | 
COc1c2occc2cc2ccc(=O)oc12 | inactive | 
CC[N+](CC)(CC(=O)Nc1c(C)cccc1C)Cc1ccccc1 | inactive | 
CCCCCCCCCCC1CO1 (stereo not given) | inactive | 
COCCCN | inactive | 
CC(C)CC(=O)CC(C)CC(C)C (stereo not given) | inactive | 
Cc1ccnc(N)c1 | inactive | 
CCCCCC1CCCC(=O)O1 (stereo not given) | inactive | 
CC/C=C/CCO | inactive | 
O=C(O)c1cc(Cl)cc(Cl)c1O | inactive | 
CCCCCCC1CCC(=O)O1 (stereo not given) | inactive | 
COc1ccc2ccccc2c1 | inactive | 

SMILES | outcome | AC50
CCCCCCCCCCCCCCCCCC[N+](C)(C)C |  | 15.4 µM (active)
CCO[Si](OCC)(OCC)c1ccccc1 | inactive | 
CCC(=O)OCc1ccc(OC)cc1 | inactive | 
O=[N+]([O-])c1ccccc1C(F)(F)F | inactive | 
NC(=O)c1ccc(N)cc1 | inactive | 
CC(=O)OC(C)(C)Cc1ccccc1 | inactive | 
CC1(C)S[C@@H]2[C@H](NC(=O)[C@H](N)c3ccccc3)C(=O)N2[C@H]1C(=O)O | inactive | 
O=C(CC(C(=O)OC1CCCCC1)S(=O)(=O)O)OC1CCCCC1 (stereo not given) | inactive | 
OCCOCCOCCOCCOCCO | inactive | 
N#CCN(CC#N)CCN(CC#N)CC#N | inactive | 
O=C1NC(=O)[C@@H]2CC=CC[C@H]12 | inactive | 
C=CCOC(=O)C(=C)C | inactive | 
CCCCCCCCCCCCCC | inactive | 
CC1=NN(c2cc(Cl)c(S(=O)(=O)O)cc2Cl)C(=O)C1N=Nc1ccc(S(=O)(=O)O)cc1 (stereo not given) | inactive | 
CC=CC(=O)O | inactive | 
Clc1ccccn1 | inactive | 
CNC(=C[N+](=O)[O-])NCCSCc1csc(CN(C)C)n1 | inactive | 
CC[N+](CC)(CC(=O)Nc1c(C)cccc1C)Cc1ccccc1 (tested in a mixture with another compound) | inactive | 
Cc1cc(C)c(S(=O)(=O)O)cc1N=Nc1cc(S(=O)(=O)O)c2ccccc2c1O | inactive | 
Cc1cc2nc3c(=O)[nH]c(=O)nc-3n(C[C@H](O)[C@H](O)[C@H](O)CO)c2cc1C | inactive | 
